Laboratory results reported in PubChem BioAssay (NCATS).
Where “and” joins values, the source holds several entries; their conditions need not be identical. Equal values may be shown once. Results filed as inconclusive are left out. A number with no mark means an inactive call. Calls of active or inactive are those of the source. Calls follow the shape of the dose curve; as a rule, active = well fitted curve in the direction sought with a large enough effect; inconclusive = small, poorly fitted or top-dose-only effect, or another doubt; inactive = no such curve, though single readings can be large; an effect the other way counts as inactive or inconclusive.

test: qHTS of pediatric cancer cell lines to identify multiple opportunities for drug repurposing: Confirmatory screen for SK-N-MC cells (AID 1347111); details: SK-N-MC cell viability; series mostly up to 45.9 µM; activity change, negative = cytotoxic: at the top concentration;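 also: cells exposed to compound for 48 h before the readout; nearly all actives have a fitted effect of over 70% in size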;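 as to activity change, negative = cytotoxic: plate controls were DMSO for no effect and bortezomib for full effect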
Summary of the method: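 Seed 500-1,000 cells/well; rest 5 h at 37 degrees C. Pin-transfer compounds, 11-point titration. Incubate 48 h. Add CellTiter-Glo, 15 min RT, read luminescence.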
Potency is read from the fitted curve at half-maximal effect.

Row | Compound | Potency | activity change, negative = cytotoxic [%]
1 | CN1CCCC(n2nc(Cc3ccc(Cl)cc3)c3ccccc3c2=O)CC1 (centres undefined) | 23.3 µM (active) | 
2 | CCC(=O)O[C@]1(C(=O)SCF)[C@H](C)C[C@H]2[C@@H]3C[C@H](F)C4=CC(=O)C=C[C@]4(C)[C@@]3(F)[C@@H](O)C[C@@]21C |  | 2.84
3 | S=P(N1CC1)(N1CC1)N1CC1 | 3.69 µM (active) | 
4 | O=C(NCC1CN(c2ccc(N3CCOCC3=O)cc2)C(=O)O1)c1ccc(Cl)s1 (centres undefined) | 2.93 µM (active) | 
5 | CC1CC2C3CCC4=CC(=O)C=C[C@]4(C)[C@@]3(F)[C@@H](O)C[C@]2(C)[C@@]1(O)C(=O)CO (some centres undefined) |  | 1.9
6 | Nc1nc(=S)c2[nH]cnc2[nH]1 | 11.7 µM (active) and 7.37 µM (active) | 
7 | CNCC[C@H](Oc1cccc2ccccc12)c1cccs1 | 6.57 µM (active) | 
8 | COc1cc2nc(N3CCCN(C)CC3)nc(NC3CCN(Cc4ccccc4)CC3)c2cc1OC | 3.69 µM (active) | 
9 | Nc1nc(N)c2nc(CNc3ccc(C(=O)NC(CCC(=O)O)C(=O)O)cc3)cnc2n1 (centres undefined) | 0.329 µM (active) | 
10 | CO[C@@]12[C@H](COC(N)=O)C3=C(C(=O)C(C)=C(N)C3=O)N1C[C@@H]1N[C@@H]12 | 2.08 µM (active) | 
11 | Oc1c(Cl)cc(Cl)c2cccnc12 | 13.1 µM (active) | 
12 | COc1cc(NCc2ccc3nc(N)nc(N)c3c2C)cc(OC)c1OC | 0.657 µM (active) | 
13 | CCc1c2c(nc3ccc(OC(=O)N4CCC(N5CCCCC5)CC4)cc13)-c1cc3c(c(=O)n1C2)COC(=O)[C@]3(O)CC | 0.737 µM (active) | 
14 | CNS(=O)(=O)CCc1ccc2[nH]cc(C3CCN(C)CC3)c2c1 | 4.14 µM (active) | 

test: qHTS of pediatric cancer cell lines to identify multiple opportunities for drug repurposing: Confirmatory screen for BT-12 cells (AID 1347112); details: BT-12 rhabdoid tumor cells, viability; series mostly up to 45.9 µM; activity change, negative = cytotoxic: at the top concentration;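 also: viability read after 48 h of compound exposure; nearly all actives have a fitted effect of over 55% in size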; as to activity change, negative = cytotoxic: % is scaled to controls: 0 for no effect and ±100 for the full control effect
Summary of the method: (§1)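 Cells (500-1,000/well) rested 5 h, then received compounds for 48 h; metabolically active cells were measured by CellTiter-Glo luminescence. Final concentrations spanned up to 46 µM (MIPE, 11-point) or 0.59 nM-46 µM (NPC, 8-point) in primary screens, 11-point in follow-ups.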

Row | Compound | Potency | activity change, negative = cytotoxic [%]
15 | COC(=O)Nc1nc2ccc(C(=O)c3ccccc3)cc2[nH]1 | 4.14 µM (active) | 
16 | CCC(=O)O[C@]1(C(=O)SCF)[C@H](C)C[C@H]2[C@@H]3C[C@H](F)C4=CC(=O)C=C[C@]4(C)[C@@]3(F)[C@@H](O)C[C@@]21C |  | -11.2
17 | S=P(N1CC1)(N1CC1)N1CC1 |  | -3.01
18 | CC1CC2C3CCC4=CC(=O)C=C[C@]4(C)[C@@]3(F)[C@@H](O)C[C@]2(C)[C@@]1(O)C(=O)CO (some centres undefined) |  | -11.7
19 | CS(=O)(=O)c1ccc([C@@H](O)[C@@H](CO)NC(=O)C(Cl)Cl)cc1 |  | -17.4
20 | CNCC[C@H](Oc1cccc2ccccc12)c1cccs1 |  | -3.89
21 | Nc1nc(N)c2nc(CNc3ccc(C(=O)NC(CCC(=O)O)C(=O)O)cc3)cnc2n1 (centres undefined) | 0.928 µM (active) | 
22 | N=C(N)c1ccc(OCCCCCOc2ccc(C(=N)N)cc2)cc1 | 3.29 µM (active) | 
23 | CNNCc1ccc(C(=O)NC(C)C)cc1 |  | -9.79
24 | CO[C@@]12[C@H](COC(N)=O)C3=C(C(=O)C(C)=C(N)C3=O)N1C[C@@H]1N[C@@H]12 | 16.5 µM (active) | 
25 | COc1cc(NCc2ccc3nc(N)nc(N)c3c2C)cc(OC)c1OC | 3.29 µM (active) | 
26 | CNS(=O)(=O)CCc1ccc2[nH]cc(C3CCN(C)CC3)c2c1 |  | -3.72

test: qHTS of pediatric cancer cell lines to identify multiple opportunities for drug repurposing: Confirmatory screen for LAN-5 cells (AID 1347113); details: LAN-5 neuroblastoma cell viability; series mostly up to 45.9 µM; activity change, negative = cytotoxicity: at the top concentration; also: nearly all actives have a fitted effect of over 65% in size; as to activity change, negative = cytotoxicity: % is scaled to controls: 0 for no effect and ±100 for the full control effect
Summary of the method: as §1

Row | Compound | activity change, negative = cytotoxicity [%] | Potency
27 | CCC(=O)O[C@]1(C(=O)SCF)[C@H](C)C[C@H]2[C@@H]3C[C@H](F)C4=CC(=O)C=C[C@]4(C)[C@@]3(F)[C@@H](O)C[C@@]21C | 26.8 | 
28 | CC1CC2C3CCC4=CC(=O)C=C[C@]4(C)[C@@]3(F)[C@@H](O)C[C@]2(C)[C@@]1(O)C(=O)CO (some centres undefined) | 6.92 | 
29 | CS(=O)(=O)c1ccc([C@@H](O)[C@@H](CO)NC(=O)C(Cl)Cl)cc1 | 0.433 | 
30 | Nc1nc(=S)c2[nH]cnc2[nH]1 |  | 2.93 µM (active) and 2.33 µM (active)
31 | Nc1nc(N)c2nc(CNc3ccc(C(=O)NC(CCC(=O)O)C(=O)O)cc3)cnc2n1 (centres undefined) | 0.716 | 
32 | CNNCc1ccc(C(=O)NC(C)C)cc1 | 24.2 | 
33 | CO[C@@]12[C@H](COC(N)=O)C3=C(C(=O)C(C)=C(N)C3=O)N1C[C@@H]1N[C@@H]12 |  | 1.31 µM (active)
34 | Oc1c(Cl)cc(Cl)c2cccnc12 |  | 14.7 µM (active)
35 | COc1cc(NCc2ccc3nc(N)nc(N)c3c2C)cc(OC)c1OC |  | 18.5 µM (active)
36 | CCc1c2c(nc3ccc(OC(=O)N4CCC(N5CCCCC5)CC4)cc13)-c1cc3c(c(=O)n1C2)COC(=O)[C@]3(O)CC |  | 2.93 µM (active)
37 | CNS(=O)(=O)CCc1ccc2[nH]cc(C3CCN(C)CC3)c2c1 | 14.4 | 
38 | CNC(=O)c1cc(Oc2ccc(NC(=O)Nc3ccc(Cl)c(C(F)(F)F)c3)cc2)ccn1 |  | 23.3 µM (active)

test: qHTS of pediatric cancer cell lines to identify multiple opportunities for drug repurposing: Confirmatory screen for SJ-GBM2 cells (AID 1347116); details: SJ-GBM2 glioblastoma cells, viability; series mostly up to 45.9 µM; activity change, negative = cytotoxic: at the top concentration; also: nearly all actives have a fitted effect of over 60% in size;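 as to activity change, negative = cytotoxic: plate controls were DMSO for no effect and bortezomib for full effect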
Summary of the method: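 Viability measured as metabolically active cells via CellTiter-Glo luminescence following 48 hours of compound exposure, 11-point dilutions in confirmatory testing. 500-1,000 cells/well plated 5 hours before dosing; controls were DMSO and 2.3 µM bortezomib.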

Row | Compound | activity change, negative = cytotoxic [%] | outcome | Potency
39 | S=P(N1CC1)(N1CC1)N1CC1 | -16.2 |  | 
40 | O=C(NCC1CN(c2ccc(N3CCOCC3=O)cc2)C(=O)O1)c1ccc(Cl)s1 (centres undefined) | 8.23 |  | 
41 | CC1CC2C3CCC4=CC(=O)C=C[C@]4(C)[C@@]3(F)[C@@H](O)C[C@]2(C)[C@@]1(O)C(=O)CO (some centres undefined) | 11.6 |  | 
42 | CS(=O)(=O)c1ccc([C@@H](O)[C@@H](CO)NC(=O)C(Cl)Cl)cc1 |  | inactive | 
43 | Nc1nc(=S)c2[nH]cnc2[nH]1 |  |  | 5.22 µM (active)
44 | CNCC[C@H](Oc1cccc2ccccc12)c1cccs1 | 6.68 |  | 
45 | COc1cc2nc(N3CCCN(C)CC3)nc(NC3CCN(Cc4ccccc4)CC3)c2cc1OC |  |  | 0.928 µM (active)
46 | N=C(N)c1ccc(OCCCCCOc2ccc(C(=N)N)cc2)cc1 | -16.3 |  | 
47 | CNNCc1ccc(C(=O)NC(C)C)cc1 |  | inactive | 
48 | CO[C@@]12[C@H](COC(N)=O)C3=C(C(=O)C(C)=C(N)C3=O)N1C[C@@H]1N[C@@H]12 |  |  | 16.5 µM (active)
49 | CNS(=O)(=O)CCc1ccc2[nH]cc(C3CCN(C)CC3)c2c1 |  | inactive | 
